Laboratory results published in PubChem BioAssay (NCI).
About 79,000 compounds went through this panel and 15% of them were active in at least one assay; those are over-represented in the sample as a whole. Values without a mark were called inactive. Calls of active or inactive are those of the source. Rule as the data show it: active = growth inhibition above about 70%; inactive = the rest.

How the values were obtained:
[1] = NCI Yeast Anticancer Drug Screen. Data for the rad50 strain (AID 155);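 also: 0% = growth of vehicle-only cultures of the same strain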; conditions: S. cerevisiae rad50 strain growth inhibition, stronger effect = higher value
How it was run: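 Genetically altered yeast (DNA repair pathway); compound treatment; growth inhibition vs vehicle ctrl.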

[2] = NCI Yeast Anticancer Drug Screen. Data for the mec2-1 strain (AID 157); conditions: S. cerevisiae mec2-1 strain, stronger effect = higher value
How it was run: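 Growth inhibition is read against vehicle-treated controls after compound exposure of the mec2-1 yeast strain, which is defective in DNA damage repair or cell cycle control.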

[3] = NCI Yeast Anticancer Drug Screen. Data for the sgs1 mgt1 strain (AID 161);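 also: 0% = growth of cultures given vehicle only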; conditions: S. cerevisiae sgs1 mgt1 strain, stronger effect = higher value
How it was run: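 This yeast growth screen uses a strain with defined DNA-repair lesions; compound-treated growth is compared with vehicle-treated growth.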

[4] = NCI Yeast Anticancer Drug Screen. Data for the cln2 rad14 strain (AID 165);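 also: 0% = growth equal to vehicle treated cultures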; conditions: S. cerevisiae cln2 rad14 strain, stronger effect = higher value
How it was run: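 Growth inhibition, relative to vehicle-treated controls, is the read-out. The test organism is a yeast strain with defined genetic alterations, cln2 rad14.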

[5] = NCI Yeast Anticancer Drug Screen. Data for the bub3 strain (AID 167); conditions: S. cerevisiae bub3 mutant strain, stronger effect = higher value
How it was run: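 Yeast carrying a defined mutation is treated with each compound, and growth is compared with that of vehicle-exposed cells to give inhibition.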

[6] = NCI Yeast Anticancer Drug Screen. Data for the mlh1 rad18 strain (AID 175); conditions: S. cerevisiae mlh1 rad18 strain growth inhibition, stronger effect = higher value
How it was run: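 Cells of a genetically altered yeast strain, deficient in DNA damage repair, were treated with compound. Their growth was then compared with that of vehicle-treated cultures to give inhibition.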

[7] = at 5.0 µM (retest, dose inferred, filed as 0.5)
[8] = at 50.0 µM (retest, dose inferred, filed as 5.0)

Compound	growth inhibition [1, 7]	growth inhibition [1, 8]	growth inhibition ([1]; at 50.0 µM)	growth inhibition [2, 7]	growth inhibition [2, 8]	growth inhibition ([2]; at 50.0 µM)	growth inhibition [3, 7]	growth inhibition [3, 8]	growth inhibition ([3]; at 50.0 µM)	growth inhibition [4, 7]	growth inhibition [4, 8]	growth inhibition ([4]; at 50.0 µM)	growth inhibition [5, 7]	growth inhibition [5, 8]	growth inhibition ([5]; at 50.0 µM)	growth inhibition [6, 7]	growth inhibition [6, 8]	growth inhibition ([6]; at 50.0 µM)
O=[N+]([O-])/C=C/c1cc2c(ccc3ccccc32)[nH]1	61%	98% (active)	82.7% (active)	94% (active)	95% (active)	92.2% (active)	88% (active)	98% (active)	94.5% (active)	37%	92% (active)	93.3% (active)	96% (active)	98% (active)	90.7% (active)	87% (active)	97% (active)	89% (active)
CC12CCC(=O)C=C1CCC1C2CCC2(C)C(c3cnc[nH]3)CCC12 (stereo not given)	51%	75% (active)	77% (active)	36%	46%	30.1%	39%	82% (active)	65.2%	52%	43%	34.9%	53%	70% (active)	69.5%	41%	70% (active)	39.1%
CSC(=S)N/N=C\C(O)C(O)C(O)C(O)CO (stereo not given)	-2%	9%	97.6% (active)	-2%	0%	95.8% (active)	-2%	1%	95.2% (active)	0%	0%	70.3% (active)	-1%	-2%	96.3% (active)	-2%	9%	97.8% (active)
CCCCCCCCCc1cc(O)c(O)cc1CCCCCCCCC	-8%	80% (active)	22.4%	-13%	68%	25.2%	-7%	42%	42.9%	-23%	86% (active)	54.1%	-12%	79% (active)	22.4%	-2%	66%	1.65%
CC(=O)Nc1n[n+]([O-])c2cc(C)ccc2[n+]1[O-]	96% (active)	99% (active)	99.2% (active)	96% (active)	99% (active)	99.7% (active)	93% (active)	99% (active)	99.4% (active)	92% (active)	99% (active)	99% (active)	95% (active)	99% (active)	99% (active)	97% (active)	99% (active)	99.4% (active)
O=C(CC1(O)C(=O)Nc2c(Cl)cc(Cl)cc21)c1ccc(Br)cc1Br (stereo not given)	55%	98% (active)	92.3% (active)	96% (active)	99% (active)	90.8% (active)	97% (active)	92% (active)	91.3% (active)	94% (active)	93% (active)	90.7% (active)	97% (active)	93% (active)	93.8% (active)	58%	98% (active)	92.2% (active)
O=C1c2cc(O)ccc2C(=O)c2c1ccc(O)c2O	11%	98% (active)	98.7% (active)	14%	99% (active)	97.2% (active)	12%	98% (active)	96.5% (active)	12%	97% (active)	90.7% (active)	4%	98% (active)	97.8% (active)	4%	99% (active)	98.2% (active)
C=C(CN(C)C)C(=O)c1ccc(Oc2ccccc2)cc1	99% (active)	100% (active)	99.2% (active)	99% (active)	100% (active)	99.4% (active)	99% (active)	100% (active)	59.5%	71% (active)	99% (active)	99.4% (active)	99% (active)	100% (active)	98.8% (active)	98% (active)	100% (active)	99.5% (active)
C/C(=N\NC(=S)NC(C)(C)C)c1ccccn1	20%	99% (active)	77% (active)	13%	99% (active)	85% (active)	32%	99% (active)	90.5% (active)	31%	99% (active)	89.5% (active)	18%	99% (active)	90.2% (active)	38%	98% (active)	91.2% (active)
c1ccc(-c2n[nH]c3c4ccccc4c4ccccc4c23)cc1	19%	92% (active)	93.8% (active)	16%	98% (active)	95% (active)	34%	97% (active)	94.2% (active)	5%	94% (active)	93.4% (active)	13%	95% (active)	95% (active)	62%	96% (active)	95% (active)
